A selection: hits, their analogues and other compounds. The true share with any hit is near 1.9%.
Insulin prom up = MIN6 insulin promoter up-regulation | MIN6 insulin promoter-GFP reporter, high-content imaging; stronger effect = higher value | z-score at 5 µM | actives 0.3% (n = 190,000) | AID 1625;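 active = z-score above 3 at 5 µM with at least 500 cells counted in the well; inconclusive = wells under 500 cells, flagged as cytotoxic or low count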
Autophagy HCS = modulators of autophagy; actives 0.98% (n = 190,000); MEF GFP-LC3 puncta imaging; test concentration mostly 10 µM; AID 463193; calls only at 10 µM (by protocol);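 active = percentage of spot-positive cells more than 3 SD above its plate mean, without a fluorescence outlier flag or 80% toxicity; inconclusive = no clear call, values can overlap the other calls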;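 note: spot-positive cell cutoff set from DMSO-treated cells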
HMGR II inh = blocks class II HMG-CoA reductase of Enterococcus faecalis; AID 1066; purified E. faecalis HMGR, NADPH absorbance 340 nm kinetic; actives 0.41% (n = 190,000); inhibition, % at 10 µM;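 active = inhibition above a set limit, the median over all tested compounds plus 3 SD, cut at about 9.5% in these data; inconclusive = no clear call, values can overlap the other calls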;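 note: enzyme runs in reverse so mevalonate oxidation gives rising NADPH absorbance; 0% = complete reaction with DMSO and 100% = background rate lacking mevalonate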
Insulin prom inh = TRM-6 insulin promoter activity inhibition; TRM-6 cells (human fetal islet line), insulin promoter-eGFP reporter, imaging; reporter expression induced with tamoxifen; inhibition, % at 2 µM; actives 0.9% (n = 130,000);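 active = inhibition above the mean plus 3 SD, with well images judged a real hit on visual review, cut at about 60% in these data, passing the limit was not always enough; inconclusive = inhibition over the cutoff but images rejected on review; inactive = inhibition not above the cutoff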
The depositor's hits bear a star; i = inactive; ? = inconclusive; . = no result shown; + = active, no number.

SMILES	Insulin prom up	Autophagy HCS	HMGR II inh	Insulin prom inh
CC(=O)c1c(C)[nH]c(C(=O)CN2C(=O)NC(C)(c3ccc(C)cc3)C2=O)c1C (configuration not stated)	-0.83	+	-6	0
Cc1nc2c(cnn2-c2ccccc2)c(=O)[nH]1	-0.32	i	0	.
O=S(=O)(c1ccccc1)c1ncc(C(F)(F)F)cc1Cl	2	i	-13	50
CCCCOCCCNC(=O)c1ccc(OCC)cc1	-1.1	i	10*	-69
COc1ccc(C(=O)Oc2ccc(C(=S)N3CCOCC3)cc2)cc1	-0.19	+	-1	.
COc1ccc(C(=O)c2ccccc2)c(OCC(=O)N(C)C)c1	0.33	i	0	.
CCCCC[C@H](O)/C=C/[C@@H]1[C@@H](C/C=C\CCCC(=O)O)[C@H]2CO[C@@H]1C2	.	i	11*	5
C#CC(C)OC(=O)Nc1cnccc1C(F)(F)F (configuration not stated)	1.2	.	.	.
CCOC(=O)N1CCN(c2cccc(C)c2C)CC1	-0.1	i	-4	19
O=C(COc1ccccc1C(=O)N/N=C\c1ccc(O)c(O)c1)N/N=C/c1ccc(O)c(O)c1	-0.22	i	29*	.
Cc1ccnc(N(C(=O)Nc2ccccc2)C2=NCC(C)(C)S2)c1	-2.1	.	.	.
Cc1ccsc1C(=O)C1CCCN(Cc2cc(F)ccc2-n2cccn2)C1 (configuration not stated)	-0.84	i	18*	.
CCCN(CCC)CCCNC(=S)Nc1ccc2nc(N3CCN(CC)CC3)cc(C)c2c1	-0.16	i	-2	.
COc1cccc(/C(O)=C/c2nc3ccc(C(=O)NCCc4cccc(C)c4)cc3[nH]c2=O)c1	1.1	+	-3	.
COc1ccc(-n2nnnc2/C=C\Nc2ccc(C)cc2)cc1	-0.06	.	.	.
O=C1OCC2=C1C(c1ccccc1)CC(=O)N2c1ccc(F)cc1 (configuration not stated)	-0.28	i	-4	.
Cc1cc(C)nc(N/N=C2/CCCC/C2=C\c2ccccc2)n1	-1.9	i	14*	-58
CC(C)CNC(=O)c1cccc(NC(=O)Cc2ccc(Br)cc2)c1	-0.54	i	-8	-155
NC(=O)c1ccc(NC(=O)c2cnc3ccccc3n2)cc1	0.39	.	.	.
CCOc1ccc(CN(C(=O)c2oc3cc(C)ccc3c2C)C2CCS(=O)(=O)C2)cc1 (configuration not stated)	0.43	i	-8	66*
Cc1csc(-c2cnn(-c3ccccc3)c2NC(=O)c2ccc(C(F)(F)F)cc2)n1	0.38	i	3	19
CCCC(=O)n1nc(-c2ccc(Cl)cc2)nc1SC	.	i	-2	75*
Cc1ccc(-n2c(=O)cc(N3CC(C)CC(C)C3)[nH]c2=O)cc1 (configuration not stated)	-0.03	i	-10	73*
COC(=O)c1c[nH]n2c(=O)c(Cc3ccc(F)cc3Cl)c(C)nc12	3.4*	i	-1	.
CCOc1ccccc1N1CCN(C(=O)CC(C)(C)C)CC1	0.22	i	11*	.
SMILES	Insulin prom up	Autophagy HCS	HMGR II inh	Insulin prom inh
CCO[C@H]1OC(C(=O)NCc2ccccc2)=C[C@@H](C2CC2)[C@@H]1CCCO	-0.82	i	-4	.
CC1(C)CC(=O)C(CC2=C(O)CC(C)(C)CC2=O)=C(O)C1	0.54	+	0	-12
COC(=O)c1ccccc1NC(=O)c1ccnn1C	-0.21	i	-4	.
O=S(=O)(Cc1ccc(Cl)cc1)c1ccccc1-c1nnc(-c2ccccc2)o1	14*	i	-2	9
Cc1cccc2sc(NNC(=O)c3ccc(S(=O)(=O)N4CCCC(C)C4)cc3)nc12 (configuration not stated)	-2.7	i	-8	65*
Cc1ccc(NC(=S)N(CCCN2CCCC2)Cc2cccn2Cc2ccc(Cl)cc2)cc1Cl	-0.26	+	1	-146
Cc1ccc(NC(=O)CN2C(=O)NC(C)(CCc3ccccc3)C2=O)cc1 (configuration not stated)	-0.33	i	4	.
CC(C)c1nc(-c2ccccc2)c(-c2ccccc2)[nH]1	-0.31	i	2	87*
C[n+]1cc(C(=O)N2CCCCC2)ccc1/C=C/c1c[nH]c2ccccc12	4*	i	6	.
CC(C)NC(=O)c1ccccc1NC(=O)Cc1ccc([N+](=O)[O-])cc1	-0.22	i	0	.
CN(C)C=Nc1nonc1-c1ncn[nH]1	0.46	+	0	0
CCOC(=O)c1[nH]c(C)c(C(=O)OCC)c1C	2	i	0	.
COc1ccc(OC)c(NC(=O)C2=C(C)NC(=O)NC2c2cccs2)c1 (configuration not stated)	0.21	i	5	57

High-throughput results as filed in PubChem.
